# According to the supplement of paper PMC4894684:
# Where a name gives a salt, the structure may show the parent alone. ± gives the standard deviation of the averaged measurements.
# System: Toxoplasma gondii RH (in HFF)
# Assay: parasite growth relative to the screen mean (all compounds = 100%); higher = less inhibition of parasite growth
# Conditions: 5 µM; 72 h; oxygen 21 %
# How it was run: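 Library compounds, held as 10 mM DMSO stocks, were pinned to 5 µM final onto confluent human foreskin fibroblasts in 96-well plates. The cells were infected within 2 h with RH β-Gal–GFP Toxoplasma (MOI 1:5), grown 72 h at 21% O2, and assayed for parasite number by CPRG β-Gal using in-plate standard curves. Growth is reported relative to the screen mean, in which all compounds = 100%, averaged over two screens, and CellTiter-Blue checked uninfected host-cell viability.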
row,SMILES,parasite growth
1,c1cnc(N2CCN(Cc3ccc4c(c3)OCO4)CC2)nc1 [Piribedil],70.3 ± 8.6%
2,COc1cc(COc2cc(N)c(Cl)cc2C(=O)CCC2CCN(CCNS(C)(=O)=O)CC2)cc(OC)c1,28.1 ± 16%
3,COc1ccc(Nc2ncnc3ccc(OC)cc23)cc1 [MPMQ hydrochloride],146 ± 14%
4,COc1ccc([C@@H]2Sc3ccccc3N(CCN(C)C)C(=O)[C@@H]2OC(C)=O)cc1 [Diltiazem hydrochloride],94.4 ± 43%
5,CN1[C@@H]2CC[C@H]1C[C@@H](OC(=O)c1c[nH]c3ccccc13)C2 [Tropisetron hydrochloride],106 ± 3.1%
6,COc1cccc2c1C(=O)c1c(O)c3c(c(O)c1C2=O)C[C@@](O)(C(C)=O)C[C@@H]3O[C@H]1C[C@H](N)[C@H](O)[C@H](C)O1 [Daunorubicin hydrochloride],< 0%
7,O=C(Cc1ccccc1)Nc1nc2ccc(Cl)cc2c2nc(-c3ccco3)nn12,121 ± 57%
8,CCCn1c(=O)[nH]c2nc(-c3ccc(S(=O)(=O)O)cc3)[nH]c2c1=O,112 ± 5.7%
9,Nc1[nH]nc2nc3ccccc3nc12,142.8 ± 0.82%
10,CN(C)[C@@H]1CCc2[nH]c3ccc(NC(=O)c4ccc(F)cc4)cc3c2C1,124 ± 19%
11,Cc1ccc(NC(=O)C(C)C)cc1C1CCN(Cc2ccc(Oc3ccc(F)c(F)c3)cc2)CC1,< 0%
12,Clc1cccc(Nc2nnc(-c3ccccc3)c3ccccc23)c1,143.2 ± 1.4%
13,CCN(CC)CCOc1ccc(Cc2ccccc2)cc1 [DPPE fumarate],75.7 ± 1.7%
14,Clc1ccc(-c2nc3sccn3c2/C=N/OCc2ccc(Cl)c(Cl)c2)cc1,110 ± 8.4%
